# An excerpt weighted towards active compounds, which were near 7% of everything screened.
# HP1b chromo inh: HP1-beta chromodomain-methylated histone interaction inhibition | P83916 | AlphaScreen HP1-beta / biotin-H3K9me3 peptide binding | Potency, µM (series often up to 114 µM), hits mostly inhibitors | actives 0.56% (n = 390,000) | AID 540317; note: nearly all actives have a fitted effect of over 70% in size
#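 Compound inhibition of the preformed complex between 50 nM HP1-beta and 50 nM biotinylated H3K9me3 peptide was read by AlphaScreen. Buffer was PBS pH 7.4 with 0.01% Tween-20. Incubations ran 30 min at room temperature, with 10 ug/mL donor/acceptor beads.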
# BAZ2B inh: inhibitors of human BAZ2B bromodomain. AID 504333. AlphaScreen BAZ2B-H3K14Ac peptide displacement. actives 4.4% (n = 360,000). Q9UIF8. Potency, µM (highest dose often 114 µM), actives largely listed as inhibitors; note: nearly all actives have a fitted effect of over 60% in size
#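 AlphaScreen displacement of biotin-H3(5-23)K14Ac peptide (50 nM final) from BAZ2B (50 nM final) in PBS pH 7.4, 0.01% Tween-20; complex preformed 30 min RT, then compounds (top 110 uM) 30 min RT, beads 20 min dark.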
# KAT2A inh: blocks human GCN5L2 histone acetyltransferase | actives 0.21% (n = 390,000) | Q92830 | Potency, µM (titrated, usually from 58.9 µM), hits mostly inhibitors | AID 504327 | GCN5L2 HAT assay, ThioGlo1 CoA-SH fluorescence
#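 ThioGlo1-coupled HAT assay: 20nM GCN5L2, 70uM acetyl-CoA, 75uM H3(1-25) peptide, pH 7.5. Fluorescence read at 340/540nm at start and after 20 min at room temperature.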
# PI5P4K alpha inh: PI5P4K alpha (human) kinase inhibition; actives 1.2% (n = 330,000); PI5P4Kalpha enzyme, ADP-Glo luminescence, 60 min; stronger effect = lower value; P48426; max response, %; active = max response of -50% or lower; inconclusive = between -30% and -50%; inactive = -30% or higher; note: value at the top dose of about 77 µM
#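 Single end-point luminescence (ADP-Glo) quantified ADP from PI5P4Kalpha turnover; ATP 5 microM final, 1 h at RT, 0.1% CHAPS and 0.28 mM EGTA in HEPES pH 7.4.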
# JMJD2A Tudor: inhibitors of human JMJD2A Tudor domain; O75164; actives 4.4% (n = 390,000); AlphaScreen JMJD2A-Tudor / H3K4me3 peptide binding; Potency, µM (highest dose often 114 µM), hits mostly inhibitors; note: nearly all actives have a fitted effect of over 50% in size
# PLK1 PBD block: PLK1 (human) polo-box domain binding inhibition. actives 2.8% (n = 360,000). Plk1 PBD binding of FITC phosphopeptide, fluorescence polarization. P53350. Potency, µM, hits mostly inhibitors; note: series mostly up to about 57 µM; nearly all actives have a fitted effect of over 65% in size
# Target sequence (P53350 whole entry, looked up, the tested form may be a part): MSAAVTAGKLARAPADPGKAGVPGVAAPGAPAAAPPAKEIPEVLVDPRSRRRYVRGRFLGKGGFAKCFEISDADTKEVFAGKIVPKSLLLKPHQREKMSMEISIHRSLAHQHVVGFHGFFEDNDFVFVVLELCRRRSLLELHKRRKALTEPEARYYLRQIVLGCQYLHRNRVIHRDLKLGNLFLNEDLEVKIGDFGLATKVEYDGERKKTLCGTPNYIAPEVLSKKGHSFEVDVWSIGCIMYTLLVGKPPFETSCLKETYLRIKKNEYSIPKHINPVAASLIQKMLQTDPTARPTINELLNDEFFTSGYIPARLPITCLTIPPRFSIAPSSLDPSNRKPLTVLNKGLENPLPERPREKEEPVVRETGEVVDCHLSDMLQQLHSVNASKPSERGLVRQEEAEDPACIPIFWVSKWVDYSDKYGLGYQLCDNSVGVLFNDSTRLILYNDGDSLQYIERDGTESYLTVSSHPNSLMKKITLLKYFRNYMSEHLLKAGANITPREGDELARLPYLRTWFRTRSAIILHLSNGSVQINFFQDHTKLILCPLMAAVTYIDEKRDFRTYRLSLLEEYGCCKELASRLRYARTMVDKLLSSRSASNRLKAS
# A number is an active result; – = inactive; ? = inconclusive; · = no result given; [ ] = dose if it differs, or a comment. Unless noted, calls come from the whole dose curve; as a rule, active = well fitted curve in the direction sought with a large enough effect; inconclusive = small, poorly fitted or top-dose-only effect, or another doubt; inactive = no such curve, though single readings can be large; an effect the other way counts as inactive or inconclusive.
SMILES,HP1b chromo inh,BAZ2B inh,KAT2A inh,PI5P4K alpha inh,JMJD2A Tudor,PLK1 PBD block
Cc1ccc(C)c(NC(=O)CCn2cnnn2)c1,–,–,–,–,–,30µM
Cc1ccc(CNC(=O)CCc2c(C)nc3c(-c4ccc(F)cc4)c(C)nn3c2C)cc1,–,–,–,·,–,·
Cc1ccc(C)c(SCC(=O)OCC(=O)c2ccco2)c1,?,50µM,–,·,79µM,?
CC(C)N(Cc1ccccc1)C(C)C (tested in a mixture with another compound),·,·,–,·,·,·
COc1cc(C(Nc2ccccn2)c2ccc3ccc(C)nc3c2O)cc(OC)c1O (stereo not drawn),?,50µM,–,-58,50µM,2.4µM
CCCSc1ncc(Cl)c(C(=O)N2CCN(c3ccc(OC)cc3)CC2)n1,–,35µM,–,·,?,·
Cc1cccc(OCC(=O)Nc2ccc3c4c(cccc24)CC3)c1C,–,–,–,–,?,27µM
COc1cccc(C2(O)CC(C(F)(F)F)=NN2C(=O)c2ccccn2)c1 (stereo not drawn),–,–,25µM,–,–,–
CC(C)C[C@H](NC(=O)c1[nH]cnc1C(=O)N[C@@H](C)C(=O)OCc1ccccc1)C(=O)OCc1ccccc1,–,·,–,–,–,–
Clc1ccc(OCCN2CCCCC2)cc1Cl,–,?,–,–,22µM,–
COc1ccc(NC(=O)c2cccc(N3C(=O)c4cccc([N+](=O)[O-])c4C3=O)c2)cc1,–,–,–,–,–,–
N#Cc1ccccc1OCC(=O)Nc1nnc(C2CC2)s1,?,–,–,–,–,–
COc1cccc(-c2n[nH]c(=S)n2Cc2ccco2)c1OC,–,–,–,·,7.94µM,–
N=C(c1ccc([N+](=O)[O-])cc1)N1CCCCCC1,–,–,–,–,–,–
O=C(NC1CC1)C1CCN(S(=O)(=O)c2ccc(Cl)cc2)CC1,–,–,–,–,–,–
COC(=O)c1cc2sccc2n1CC(=O)N1CCCc2ccccc21,–,–,–,·,–,–
O=C(O)Cc1sc(-c2ccccc2)nc1-c1ccc(Cl)cc1,·,·,·,–,·,–
CCCn1cc(S(=O)(=O)c2ccccc2)c(=O)c2cc(F)c(N3CCCC(C)C3)cc21 (stereo not drawn),–,–,–,·,–,·
CC(=O)NC1C(=O)N(CCN2CCOCC2)c2ccc(C)cc21 (stereo not drawn),?,5µM,–,–,7.1µM,–
COc1cc(/C=C(\C#N)c2nc3ccc(C)cc3[nH]2)cc([N+](=O)[O-])c1O,35µM,13µM,–,-88,40µM,?
CC(=O)c1ccc2noc(-c3ccccc3)c2c1,–,–,–,–,–,–
CCOC(=O)c1c(NC(=O)c2ccc(S(=O)(=O)N(CC(C)C)CC(C)C)cc2)sc2c1CCN(CC)C2,–,–,–,·,–,·
S=c1[nH]cc(-c2ccccc2)n1-c1ccccc1Cl,–,–,–,–,50.1µM,–
C/C=C1\NC(=O)[C@H](C)NC(=O)[C@@H](NC(=O)[C@@H](Cc2ccc(O)cc2)NC(=O)[C@@H](NC(=O)/C(C)=C/C)C(C)C)[C@@H](C)OC(=O)[C@H](CCCCc2ccc(O)cc2)NC(=O)[C@@H](CCC(=O)OC)NC1=O,·,·,·,–,·,–
COc1cc(N=c2c([N+](=O)[O-])nn(-c3ccc4c(c3)OCCO4)n2O)cc(OC)c1,–,?,–,–,–,–
CC(C)(C)C1CCc2c(C(=O)NNC(=O)/C=C/C(=O)O)csc2C1 (stereo not drawn),–,–,–,-69,–,–
COc1ccc(NC(=O)N2CCc3ccccc3C2)cc1,–,–,?,–,–,–
CC(Sc1nc(NC(C)(C)C)nc(N(C)C)n1)C(=O)Nc1ccccc1 (stereo not drawn),–,–,–,–,–,–
Cc1ccn2c(-c3csc(NCc4ccco4)n3)c(C)nc2c1,–,?,–,–,100µM,–
CC1=Nc2nc(N3CCCCCC3)c(C#N)c3c4c(nc(c23)N1)N(c1ccc2ccccc2c1)C(=O)C4,–,·,·,?,–,–
